The nature of test [1]: small molecules captured by biotinylated probe aFSTL3 – biochemical, small-molecule microarray, fluorescence 635/667, stem cell growth factor project, primary screen (AID 1064).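 Also: measures binding of the biotinylated anti-FSTL3 antibody to printed compounds.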 The conditions noted are these: higher = more signal.
The nature of test [2]: binders from COS7 lysate, DM2A8 probe, primary screen, torsin A project, cell lysate, small-molecule microarray, fluorescence 635/667 (AID 1065). The conditions noted are these: higher = more signal, COS7 lysate expressing mutant human TOR1A.
A short description of test [3]: small molecules captured by biotinylated probe aFGF2 – biochemical, small-molecule microarray, fluorescence 635/667, stem cell growth factor project, primary screen (AID 1067).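 Also: measures binding of biotinylated aFGF2 protein to printed compounds on slides; z-score merges feature fluorescence and signal-to-noise across triplicate slides.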 The conditions noted are these: higher = more signal.
Test [4] can be described thus: small molecules captured by biotinylated probe aFGF10 – biochemical, small-molecule microarray, fluorescence 635/667, stem cell growth factor project, primary screen (AID 1071).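 Also: score merges 667 nm spot intensity and signal to noise from triplicate slides.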 The conditions noted are these: higher = more signal.
Test [5] addresses Neurogenic locus notch homolog protein 2 (Homo sapiens) (UniProt Q04721). Put plainly: small molecules binding Notch2 protein – biochemical, small-molecule microarray, 635 nm fluorescence, stem cell growth factors, primary screen (AID 1073). The conditions noted are these: higher = more signal.
In test [6] the target is Pro-neuregulin-1, membrane-bound isoform (Homo sapiens) (UniProt Q02297). The experiment in a line: small molecules binding neuregulin-1 protein – biochemical, small-molecule microarray, fluorescence 635/667, psychiatric disease protein project, primary screen (AID 1075).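 Also: score combines 667 nm spot fluorescence with signal to noise.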 The conditions noted are these: NRG1 binding, 635 nm fluorescence, higher = more signal.
For test [7], the system named is Neuregulin-1 EGF-like domain. The experiment in a line: small molecules binding NRG1 EGF domain – biochemical, small-molecule microarray, 635 nm fluorescence, primary screen (AID 1081).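 Also: binding of the protein to compounds printed on small-molecule microarray slides.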 As to conditions: higher = more signal.
A short description of test [8]: FRG1 expression reporter modulators in myotubes – cell-based, C2C12 myotubes, firefly/Renilla luciferase, luminescence, FRG1 inhibition for FSHD, primary screen (AID 1084). The conditions noted are these: FRG1 promoter luciferase, higher = more signal, called active from +8 up or from −8 down.
Test [9] can be described thus: small molecules captured by biotinylated probe aFST – biochemical, small-molecule microarray, fluorescence 635/667, stem cell growth factor project, primary screen (AID 1086).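 Also: score merges 667 nm fluorescence with signal-to-noise of each printed compound spot.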 The conditions noted are these: higher = more signal.
Test [10] is described as follows: binders of probe aHhip on microarray, primary screen, stem cell growth factor project, biochemical, small-molecule microarray, fluorescence 635/667 (AID 1087).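 Also: score merges spot fluorescence at 667nm with spot signal to noise ratio.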 As to conditions: higher = more signal.
For test [11], the system named is PRMT1 (protein arginine N-methyltransferase 1). Put plainly: small molecules binding arginine methyltransferase PRMT1 – biochemical, small-molecule microarray, 635 nm fluorescence, primary screen (AID 1088).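 Also: binding of Prmt1 protein to compounds spotted on small-molecule microarray slides.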 As to conditions: higher = more signal.
A short description of test [12]: growth effects on S. cerevisiae YJM789 – YJM789 clinical isolate, OD600, 24 h, basal, primary screen (AID 1089).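 Also: growth of clinical yeast isolate S. cerevisiae YJM 789 seeded 1000 cells per well; test concentration not given here.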 The conditions noted are these: higher = more signal, called active from +8 up or from −8 down.
Test [13] is described as follows: S. pombe growth modifiers, basal conditions – strain 972, OD600, 24 h, no modulator, primary screen (AID 1090).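 Also: basal condition with compound alone and no growth modifier present; test concentration not given here.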 The conditions noted are these: S. pombe 972 growth, higher = more signal, called active from +8 up or from −8 down.
A short description of test [14]: budding yeast growth modifiers under rapamycin – strain BY4716, OD600, 96 h, primary screen (AID 1091). Also: test concentration not given here. The conditions noted are these: S. cerevisiae BY4716 + rapamycin, higher = more signal, called active from +8 up or from −8 down.
The target in test [15] is Torsin-1A-interacting protein 2 (Homo sapiens) (UniProt Q8NFQ8). The experiment in a line: small molecules binding lysate-expressed LULL1 – cell lysate, human LULL1 lysate, 635/667 nm fluorescence, primary screen (AID 1092).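 Also: probe is lysate of COS7 cells overexpressing human LULL1; score merges per-feature 667 nm fluorescence with signal-to-noise.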 The conditions noted are these: small-molecule microarray, hLULL1 lysate binding, 635 nm fluorescence; higher = more signal.
Test [16] is described as follows: optical density change of DRC41 E. coli – strain DRC41, OD650, 24 h, E. coli filamentation project, primary screen (AID 1093).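 Also: MC1000 strain lacking acrAB efflux and sulA so SOS filamentation is blocked; test concentration not given here.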 As to conditions: E. coli DRC41 growth, higher = more signal, called active from +8 up or from −8 down.
A short description of test [17]: probe aLefty2 binding to arrayed compounds – biochemical, biotinylated probe, 635/667 nm fluorescence, primary screen (AID 1094).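 Also: score merges spot fluorescence near 667 nm with spot signal-to-noise ratio.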 The conditions noted are these: small-molecule microarray, higher = more signal.
The test system of test [18] is Noggin (protein binding on small-molecule microarray). Put plainly: small molecules binding Noggin protein – biochemical, 635/667 nm fluorescence, primary screen (AID 1095).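 Also: score merges 667 nm feature fluorescence with signal to noise over triplicate slides.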 The conditions noted are these: 635 nm fluorescence, higher = more signal.
The target of test [19] is Neurogenic locus notch homolog protein 3 (Homo sapiens) (UniProt Q9UM47). The experiment in a line: small molecules binding NOTCH3 protein – biochemical, 635/667 nm fluorescence, primary screen (AID 1096). The conditions noted are these: small-molecule microarray, 635 nm fluorescence, higher = more signal.
A short description of test [20]: probe aEGFR binding to arrayed compounds – biochemical, biotinylated probe, 635/667 nm fluorescence, primary screen (AID 1097).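 Also: probe is a biotinylated anti-EGFR antibody binding compounds printed on slides; score combines fluorescence near 667 nm and signal to noise of each spot.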 The conditions noted are these: small-molecule microarray, higher = more signal.

Structures are written as SMILES. The source made the active and inactive calls.

Neurogenic locus notch homolog protein 3 (Homo sapiens), sequence (Q9UM47 whole entry, looked up): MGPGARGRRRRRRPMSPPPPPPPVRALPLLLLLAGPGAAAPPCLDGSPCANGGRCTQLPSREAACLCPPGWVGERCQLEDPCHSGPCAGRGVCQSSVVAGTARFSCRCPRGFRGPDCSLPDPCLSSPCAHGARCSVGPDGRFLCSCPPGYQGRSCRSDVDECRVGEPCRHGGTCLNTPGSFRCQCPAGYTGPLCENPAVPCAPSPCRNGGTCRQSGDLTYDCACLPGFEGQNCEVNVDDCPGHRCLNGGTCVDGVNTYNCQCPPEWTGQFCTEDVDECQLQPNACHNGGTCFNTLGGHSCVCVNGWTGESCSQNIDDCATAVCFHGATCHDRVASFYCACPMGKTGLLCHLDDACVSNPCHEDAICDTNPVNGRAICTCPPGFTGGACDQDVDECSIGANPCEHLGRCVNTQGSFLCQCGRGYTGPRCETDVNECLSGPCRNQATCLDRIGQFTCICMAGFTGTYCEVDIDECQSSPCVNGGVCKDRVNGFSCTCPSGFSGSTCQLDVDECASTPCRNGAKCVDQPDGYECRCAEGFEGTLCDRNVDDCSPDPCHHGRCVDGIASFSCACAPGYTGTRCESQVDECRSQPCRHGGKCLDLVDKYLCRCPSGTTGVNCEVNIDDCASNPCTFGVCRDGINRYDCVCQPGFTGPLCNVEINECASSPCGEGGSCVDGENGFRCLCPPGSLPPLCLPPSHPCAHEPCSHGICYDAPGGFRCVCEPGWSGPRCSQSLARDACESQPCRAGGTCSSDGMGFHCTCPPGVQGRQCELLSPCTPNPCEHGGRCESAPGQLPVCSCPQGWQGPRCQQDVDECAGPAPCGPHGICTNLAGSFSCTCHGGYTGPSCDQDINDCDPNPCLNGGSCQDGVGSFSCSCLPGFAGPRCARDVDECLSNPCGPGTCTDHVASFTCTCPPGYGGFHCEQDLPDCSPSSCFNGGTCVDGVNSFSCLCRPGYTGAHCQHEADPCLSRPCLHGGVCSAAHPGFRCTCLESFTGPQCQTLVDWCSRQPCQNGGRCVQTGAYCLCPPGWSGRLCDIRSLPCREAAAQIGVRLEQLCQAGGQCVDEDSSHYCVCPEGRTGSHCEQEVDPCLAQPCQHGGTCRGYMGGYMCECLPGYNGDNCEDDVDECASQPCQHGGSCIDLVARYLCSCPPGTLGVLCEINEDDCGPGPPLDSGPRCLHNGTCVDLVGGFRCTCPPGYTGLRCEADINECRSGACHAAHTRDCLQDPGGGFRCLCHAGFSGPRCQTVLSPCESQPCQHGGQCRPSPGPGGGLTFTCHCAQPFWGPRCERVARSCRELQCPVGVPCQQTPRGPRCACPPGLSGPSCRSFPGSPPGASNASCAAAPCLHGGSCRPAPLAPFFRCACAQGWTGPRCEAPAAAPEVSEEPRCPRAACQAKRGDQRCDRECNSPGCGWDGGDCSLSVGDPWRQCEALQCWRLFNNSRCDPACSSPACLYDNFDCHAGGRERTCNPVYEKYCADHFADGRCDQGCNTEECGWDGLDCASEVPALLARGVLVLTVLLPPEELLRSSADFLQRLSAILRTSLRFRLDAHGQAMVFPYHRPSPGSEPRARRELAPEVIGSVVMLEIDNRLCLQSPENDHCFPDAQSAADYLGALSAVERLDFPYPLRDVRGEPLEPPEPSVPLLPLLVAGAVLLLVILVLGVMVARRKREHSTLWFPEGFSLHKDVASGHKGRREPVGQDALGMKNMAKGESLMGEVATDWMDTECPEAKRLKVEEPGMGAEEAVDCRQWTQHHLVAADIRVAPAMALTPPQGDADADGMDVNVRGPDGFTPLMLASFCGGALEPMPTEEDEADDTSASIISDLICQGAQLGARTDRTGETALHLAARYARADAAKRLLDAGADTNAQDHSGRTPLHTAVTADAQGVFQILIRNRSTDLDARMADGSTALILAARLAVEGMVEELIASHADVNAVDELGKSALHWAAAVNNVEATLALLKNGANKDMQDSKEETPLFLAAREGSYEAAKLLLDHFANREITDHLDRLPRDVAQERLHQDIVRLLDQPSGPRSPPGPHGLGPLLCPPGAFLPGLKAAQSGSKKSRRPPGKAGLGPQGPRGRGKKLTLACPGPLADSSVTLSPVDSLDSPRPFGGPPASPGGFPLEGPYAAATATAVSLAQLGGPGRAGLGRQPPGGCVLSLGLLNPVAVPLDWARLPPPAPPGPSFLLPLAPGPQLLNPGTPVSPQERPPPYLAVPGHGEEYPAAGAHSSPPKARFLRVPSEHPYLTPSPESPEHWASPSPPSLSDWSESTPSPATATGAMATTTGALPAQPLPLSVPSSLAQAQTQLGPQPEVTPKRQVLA
Neurogenic locus notch homolog protein 2 (Homo sapiens), sequence (Q04721 whole entry, looked up, canonical isoform): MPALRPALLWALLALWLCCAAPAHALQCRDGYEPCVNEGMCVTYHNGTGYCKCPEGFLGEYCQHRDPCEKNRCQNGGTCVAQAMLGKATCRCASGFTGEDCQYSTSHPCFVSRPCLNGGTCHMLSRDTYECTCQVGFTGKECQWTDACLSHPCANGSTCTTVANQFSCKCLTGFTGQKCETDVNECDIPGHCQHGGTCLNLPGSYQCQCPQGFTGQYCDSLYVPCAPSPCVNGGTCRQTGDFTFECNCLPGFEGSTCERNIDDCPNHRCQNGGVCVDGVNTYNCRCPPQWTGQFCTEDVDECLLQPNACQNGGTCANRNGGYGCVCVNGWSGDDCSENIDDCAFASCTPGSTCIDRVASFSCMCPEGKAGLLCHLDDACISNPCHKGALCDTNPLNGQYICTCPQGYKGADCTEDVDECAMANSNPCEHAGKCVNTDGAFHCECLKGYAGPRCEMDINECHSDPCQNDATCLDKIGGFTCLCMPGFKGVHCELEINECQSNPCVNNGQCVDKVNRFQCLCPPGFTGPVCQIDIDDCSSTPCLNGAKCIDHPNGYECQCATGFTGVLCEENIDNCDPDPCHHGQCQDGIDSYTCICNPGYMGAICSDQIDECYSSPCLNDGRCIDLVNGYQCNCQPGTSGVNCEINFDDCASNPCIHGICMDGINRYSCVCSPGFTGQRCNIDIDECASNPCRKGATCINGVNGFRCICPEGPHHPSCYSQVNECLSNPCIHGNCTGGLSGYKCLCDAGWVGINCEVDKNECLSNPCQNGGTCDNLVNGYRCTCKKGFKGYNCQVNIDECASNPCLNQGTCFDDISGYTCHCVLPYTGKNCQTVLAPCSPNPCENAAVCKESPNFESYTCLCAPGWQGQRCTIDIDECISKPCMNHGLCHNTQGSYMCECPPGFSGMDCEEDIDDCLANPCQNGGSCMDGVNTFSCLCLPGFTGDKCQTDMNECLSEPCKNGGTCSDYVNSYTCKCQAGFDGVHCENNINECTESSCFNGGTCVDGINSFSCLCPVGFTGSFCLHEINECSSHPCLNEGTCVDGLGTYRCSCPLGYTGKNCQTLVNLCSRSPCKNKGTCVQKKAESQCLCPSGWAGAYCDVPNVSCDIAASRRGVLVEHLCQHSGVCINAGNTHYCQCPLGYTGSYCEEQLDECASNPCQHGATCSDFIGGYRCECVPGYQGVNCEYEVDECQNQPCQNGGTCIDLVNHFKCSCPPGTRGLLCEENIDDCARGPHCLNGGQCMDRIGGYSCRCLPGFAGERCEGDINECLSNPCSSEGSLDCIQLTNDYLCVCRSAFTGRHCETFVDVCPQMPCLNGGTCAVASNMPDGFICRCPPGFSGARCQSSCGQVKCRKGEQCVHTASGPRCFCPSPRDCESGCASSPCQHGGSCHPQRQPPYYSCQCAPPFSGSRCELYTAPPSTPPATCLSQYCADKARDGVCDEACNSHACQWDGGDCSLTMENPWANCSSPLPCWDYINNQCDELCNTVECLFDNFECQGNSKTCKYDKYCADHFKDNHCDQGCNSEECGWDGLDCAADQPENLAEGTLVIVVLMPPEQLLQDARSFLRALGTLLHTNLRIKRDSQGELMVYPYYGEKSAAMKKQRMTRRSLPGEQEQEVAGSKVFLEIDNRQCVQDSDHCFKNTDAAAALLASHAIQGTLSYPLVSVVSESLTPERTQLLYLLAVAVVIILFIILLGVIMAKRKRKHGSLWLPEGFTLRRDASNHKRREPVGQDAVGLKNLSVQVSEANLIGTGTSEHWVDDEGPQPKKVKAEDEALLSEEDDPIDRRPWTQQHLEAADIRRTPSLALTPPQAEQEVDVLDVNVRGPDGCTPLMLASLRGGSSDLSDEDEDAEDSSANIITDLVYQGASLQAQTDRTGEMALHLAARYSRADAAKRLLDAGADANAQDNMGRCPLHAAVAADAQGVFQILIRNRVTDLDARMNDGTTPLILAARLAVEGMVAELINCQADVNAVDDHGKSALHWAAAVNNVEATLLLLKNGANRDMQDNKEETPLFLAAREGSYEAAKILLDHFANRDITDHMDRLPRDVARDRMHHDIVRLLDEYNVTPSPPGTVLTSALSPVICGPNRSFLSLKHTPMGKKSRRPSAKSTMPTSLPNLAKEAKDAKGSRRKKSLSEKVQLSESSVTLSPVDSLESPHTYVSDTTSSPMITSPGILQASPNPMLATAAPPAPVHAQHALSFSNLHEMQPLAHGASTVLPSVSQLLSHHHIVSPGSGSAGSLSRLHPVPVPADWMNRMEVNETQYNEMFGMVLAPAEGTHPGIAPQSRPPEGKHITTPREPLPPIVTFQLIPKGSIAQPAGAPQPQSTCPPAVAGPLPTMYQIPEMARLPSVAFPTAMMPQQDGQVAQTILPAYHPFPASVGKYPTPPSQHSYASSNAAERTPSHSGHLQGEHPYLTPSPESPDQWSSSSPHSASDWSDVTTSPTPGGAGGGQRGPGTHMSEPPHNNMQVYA

For `O=C(O)[C@H]1C[C@H]2C(=O)N[C@@H](Cc3ccccc3)C(=O)N2[C@H]1c1cccc(OCCO)c1`, the composite z-score in [1] was 0.07; in test [2], 0.96; in test [3], -0.0246; in test [4], 0.495; in [5], -0.116; in test [6], 0.154. The composite z-score was determined as 1.44 in test [7]; 0.309 in test [9]; 0.188 in [10]; 1.46 in test [11]; 2.14 in [15]; 0.127 in test [17]. Further, the composite z-score came out at 1.74 in test [18], 0.814 in test [19] and 0.206 in test [20]. Moreover, the z-score in test [8] was 5.68 (inactive); in [12] it was 0.893 (inactive); in [13], -1.11 (inactive); in test [14], -0.629 (inactive); in test [16] it was 0.446 (inactive).
Regarding `[N-]=[N+]=NCc1ccccc1C[C@]1(C(=O)N2CCOCC2)COC(c2ccc(OCCCO)cc2)=N1`, the composite z-score in test [1] amounted to 0.518; in [2] it was 0.456; in test [3], 0.083; in test [4] it was 0.973; in test [5], 0.626; in [6], 1.02. Further, the composite z-score is 1.24 in [7]; 0.73 in test [9]; -0.0237 in test [10]; 1.5 in test [11]; 2.39 in test [15]; 0.273 in test [17]. Further, the results for the composite z-score in [18], in test [19] and in test [20] were -0.296, 0.364 and 0.0706, respectively. Also, the z-score in [8] is -2.87 (inactive); in test [12], -0.486 (inactive); in test [13], -5.38 (inactive); in test [14], 32.4 (active); in [16], 3.3 (inactive).
For `CN1C(=O)C2C(C1=O)C1C=C(CCCO)C2C(C2CC2)N1Cc1cc2c(cc1Br)OCO2` (stereo not given), the composite z-score is 0.454 in test [1]; 0.919 in test [2]; -0.141 in test [3]; 0.271 in test [4]; 0.713 in test [5]; 1.24 in test [6]. Besides, the composite z-score in [7] was 1.29; in [9] it was 0.252; in test [10] it was -0.201; in test [11], 0.84; in [15], 2.82; in [17], 0.183. Moreover, the composite z-score in [18] came out at 0.304; in test [19], 0.699; in test [20], 0.0185. Further, the z-score in [8] is -0.999 (inactive); in [12], -3.43 (inactive); in test [13], -1.03 (inactive); in test [14] it was -0.932 (inactive); in test [16], 0.307 (inactive).
Turning to `COC(=O)C(CC#Cc1ccc2c(c1)[C@]1(C(=O)N2)[C@H](c2ccc(O)cc2)N2[C@H](c3ccccc3)[C@H](c3ccccc3)OC(=O)[C@H]2[C@@H]1C(=O)N1CCCCCCC1)C(=O)OC`, the composite z-score in [1] turned out to be 3.08; in test [2], 0.716; in [3] it was 0.61; in test [4] it was 0.156; in test [5] it was 1.08; in test [6] it was 1.19. The composite z-score in test [7] stood at 1.19; in test [9] it was 2.44; in test [10], 0.17; in test [11], 1.53; in test [15], 4.02; in [17], 1.5. The composite z-score in test [18] stood at 1.91; in [19], 1.14; in [20] it was 0.804. For the same compound, the z-score in test [8] is -0.546 (inactive); in test [12], -1.87 (inactive); in test [13] it was -1.29 (inactive); in test [14] it was -0.939 (inactive); in test [16] it was 0.88 (inactive).
Regarding `CCOC(=O)C=Cc1ccccc1O`, the composite z-score in [1] was -0.13; in test [2], 0.0396; in test [3], -0.0156; in test [4], 0.205; in test [5], 0.578; in test [6], -0.0345. Also, the composite z-score is 0.614 in [7]; 0.245 in test [9]; -0.0003 in [10]; 0.697 in test [11]; 1.44 in test [15]; -0.0432 in test [17]. Besides, the composite z-score in [18] is -0.0491; in test [19], 0.947; in test [20], 0.0594. For the same compound, the z-score in test [8] is 0.911 (inactive); in test [12] it was -23.9 (active); in test [13], -9.67 (active); in test [14], -1.89 (inactive); in test [16], 0.354 (inactive).

(Values after PubChem BioAssay.)
